Measurements published in PubChem BioAssay.
Active and inactive are the calls of the source.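 Rule for the calls, unless noted: active = NADPH fluorescence slope more negative than the mean of all samples by about 3 SD, 99.7% confidence; inactive = the rest.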

Assays:
[1] = inhibitors of TNFa-induced NFkB p65 translocation, primary screen, imaging, HUVEC, MLSMR starter and 10KST1 sets (AID 438;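 active = inhibition above 20% together with a positive visual image hit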;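 note: compound added about 3h40 before a 20 min TNFalpha stimulation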;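 for inhibition: signal is the nuclear over cytoplasmic p65 intensity ratio per well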); details: HUVEC TNFa-induced p65 nuclear translocation; cell count: measured here: nuclei count (cytotoxicity indicator), at 2.08 µM; inhibition: at 2 µM, stronger effect = higher value, 0% TNFa-plus-vehicle, 100% no-TNFa wells
[2] = inhibitors of mutant huntingtin aggregation, primary screen, imaging, exon1htt(103Q)mCFP cells, high-content imaging (AID 483;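 active = visual image review flags a hit and inhibition of aggregation exceeds 20%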;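 note: compound exposure lasted 3 days before fixation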;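 for nuclei count: percent of the per-plate median nuclei count of sample wells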); details: exon1htt(103Q)mCFP cell line, aggregate imaging, at 2 µM; inhibition of aggregation: stronger effect = higher value; nuclei count: measured here: cell count, toxicity
[3] = inhibitors of E-selectin induction by TNFa, primary screen, imaging, HUVEC, immunofluorescence, MLSMR starter and 10KST1 sets (AID 487;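 active = visually confirmed hit in the image check and inhibition above 20%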;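 for inhibition: signal is fraction of cell area covered by stained E-selectin grains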;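 for nuclei count: 100% = median nuclei count of all wells on the same plate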); details: HUVEC TNFalpha-induced E-selectin immunofluorescence imaging, at 2 µM; inhibition: stronger effect = higher value; nuclei count: measured here: cell number, toxicity
[4] = target: Voltage-gated potassium channel subunit beta-2 (Rattus norvegicus) (UniProt P62483); assay: KvBeta enzyme negative modulators, primary screen, biochemical, NADPH fluorescence (AID 622;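 active = fluorescence slope higher than the sample average by over 3 SD, cut at about -0.22 in these data, passing the limit was not always enough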;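 note: slope of raw intensity against log time taken from 70 to 1610 s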); details: recombinant KvBeta, 4-cyanobenzaldehyde reduction, at 10 µM, stronger effect = higher value
Voltage-gated potassium channel subunit beta-2 (Rattus norvegicus), sequence (P62483 whole entry, looked up): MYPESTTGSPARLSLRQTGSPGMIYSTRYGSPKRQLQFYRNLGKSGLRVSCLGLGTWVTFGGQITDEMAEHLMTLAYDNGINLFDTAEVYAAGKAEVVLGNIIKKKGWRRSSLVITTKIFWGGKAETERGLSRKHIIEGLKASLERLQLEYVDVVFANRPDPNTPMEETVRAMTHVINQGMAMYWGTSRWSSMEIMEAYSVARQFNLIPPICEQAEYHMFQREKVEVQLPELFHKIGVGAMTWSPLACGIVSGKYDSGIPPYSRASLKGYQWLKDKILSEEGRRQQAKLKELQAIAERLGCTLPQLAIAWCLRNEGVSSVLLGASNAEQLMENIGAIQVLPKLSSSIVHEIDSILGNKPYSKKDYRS

[5] = target: Voltage-gated potassium channel subunit beta-2 (Rattus norvegicus) (UniProt P62483); assay: KvBeta positive modulators, primary screen, biochemical, NADPH fluorescence (AID 623); details: Recombinant KvBeta, NADPH fluorescence decrease slope, 10 min; at 10 µM; stronger effect = lower value;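 note: fluorescence intensity change per second fitted from 20 to 320 s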
[6] = target: Alpha-2C adrenergic receptor (Homo sapiens) (UniProt P18825); assay: modulators of alpha2C/GIRK thallium flux, primary screen, cell-based, HEK293 alpha2C/GIRK1/2 (AID 624;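 active = fluorescence slope after compound addition differing from the mean of all screened samples at 99.7% confidence, in either direction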;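 note: slope of fluorescence ratio to pre-addition baseline per second over 15 to 24 s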); details: thallium flux BTC fluorescence, at 10 µM, actives lie on both sides
Alpha-2C adrenergic receptor (Homo sapiens), sequence (P18825 whole entry, looked up): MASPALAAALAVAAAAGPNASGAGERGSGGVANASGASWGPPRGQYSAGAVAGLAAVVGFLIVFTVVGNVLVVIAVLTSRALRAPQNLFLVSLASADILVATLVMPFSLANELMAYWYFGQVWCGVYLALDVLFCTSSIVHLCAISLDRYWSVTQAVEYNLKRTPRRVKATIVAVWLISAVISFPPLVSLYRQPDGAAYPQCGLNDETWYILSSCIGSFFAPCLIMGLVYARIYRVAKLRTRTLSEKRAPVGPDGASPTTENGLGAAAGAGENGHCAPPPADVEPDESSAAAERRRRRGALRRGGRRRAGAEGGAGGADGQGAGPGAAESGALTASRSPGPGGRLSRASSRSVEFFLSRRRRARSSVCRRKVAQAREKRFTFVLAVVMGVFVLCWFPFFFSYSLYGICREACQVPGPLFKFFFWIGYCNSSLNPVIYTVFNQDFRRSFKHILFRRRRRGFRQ

[7] = inhibitors of Sendai virus-induced IRF3 signaling, primary screen, TLR/RLR signaling modifier project, cell-based, Sendai virus stimulus, luciferase, 10K MLSCN set (AID 602276;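 active = inhibition at or above 50% at 10 µM; inactive = inhibition below 50%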;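 note: firefly luciferase from ISG56 promoter only with Renilla not read in this screen; 0% = Sendai virus plus DMSO and 100% = medium plus DMSO without virus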); details: HEK293 RL24 IRF3 luciferase reporter, at 10 µM, stronger effect = higher value
[8] = inhibitors of poly I:C-induced TLR3 signaling, primary screen, cell-based, poly I:C stimulus, luciferase, 10K MLSCN set (AID 602277;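 active = inhibition of the reporter signal at or above 50%; inactive = inhibition below 50%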); details: HEK293-TLR3 RL24 IRF3 luciferase reporter, at 10 µM, stronger effect = higher value

Structure (SMILES)	cell count [1]	inhibition [1]	inhibition of aggregation [2]	nuclei count [2] [%]	inhibition [3]	nuclei count [3] [%]	fluorescence slope [4]	NADPH fluorescence slope [5]	slope [6]	inhibition [7]	inhibition [8]
CC1CCc2nn(CC(=O)Nc3ccc(F)cc3F)cc2C1 (centres undefined)	644	-2.3% (inactive)	-37.3% (inactive)	41.3	-2.5% (inactive)	111	-0.543 (inactive)	1.3e-05 (inactive)	0.00669 (inactive)	-5.03% (inactive)	21.4% (inactive)
Cc1cc(Cl)cc2c1NC(=O)[C@]21[C@@H]2C(=O)N(Cc3ccccc3)C(=O)[C@@H]2[C@@H]2CCCN21	556	-18.1% (inactive)	-7.5% (inactive)	115	-65.1% (inactive)	107	-0.619 (inactive)	-3.2e-05 (inactive)	0.00523 (inactive)	15.5% (inactive)	27.9% (inactive)
COc1ccc(C(=O)c2ccccc2)c(O)c1	585	-2.6% (inactive)	6.6% (inactive)	94.1	1.3% (inactive)	97.5	-0.443 (inactive)	2.6e-05 (inactive)	0.00543 (inactive)	-1.71% (inactive)	-8.45% (inactive)
COc1ccc(OC)c(Nc2nc(-c3sc(N)nc3C)cs2)c1	715	-8.6% (inactive)	11.3% (inactive)	104	-77.1% (inactive)	105	-0.34 (inactive)	-4.1e-05 (inactive)	0.00384 (inactive)	-4.79% (inactive)	-10.6% (inactive)
Nn1c(SCC(=O)NC2CCCCC2)nnc1-c1ccc(Cl)cc1	376	0.7% (inactive)	-1.9% (inactive)	106	-114% (inactive)	108	-0.472 (inactive)	6.9e-06 (inactive)	0.00502 (inactive)	14.6% (inactive)	19% (inactive)
C/C(=C\c1ccco1)C1C(C#N)=C(N)OC2=C1C(=O)CC(C)(C)C2 (centres undefined)	595	-9.1% (inactive)	11.6% (inactive)	96.3	-87.8% (inactive)	106	-0.303 (inactive)	-6.3e-05 (inactive)	0.00426 (inactive)	15.4% (inactive)	18.7% (inactive)
FC(F)(F)c1cc(-c2ccccc2)nc(N2CCCCC2)n1	286	3.3% (inactive)	3.7% (inactive)	100	-8.9% (inactive)	105	-0.578 (inactive)	-3.3e-05 (inactive)	0.00434 (inactive)	12.9% (inactive)	12.8% (inactive)
Cc1ccccc1CN1CCN(CC(=O)NCc2ccccc2)C1=O	518	-20.8% (inactive)	-45.2% (inactive)	97.7	-45.7% (inactive)	114	-0.42 (inactive)	-0.000111 (inactive)	0.00614 (inactive)	2.1% (inactive)	24.6% (inactive)
CCOC(=O)N1CCN(C(=O)c2ccc3c(=O)n(Cc4ccc(OC)cc4)c(=S)[nH]c3c2)CC1	475	-17% (inactive)	45.2% (active)	59.2	2.4% (inactive)	88.2	-0.496 (inactive)	-2.2e-05 (inactive)	0.00659 (inactive)	11.9% (inactive)	10% (inactive)
CCOC(=O)c1cnc(SCC)[nH]c1=O	436	-11.8% (inactive)	-0.2% (inactive)	118	-34.3% (inactive)	117	-0.351 (inactive)	-2.9e-05 (inactive)	0.00558 (inactive)	6.7% (inactive)	27% (inactive)
CCOC(=O)C1(C)NC(c2ccc(OC)c(OC)c2)C2C(=O)N(CC)C(=O)C21 (centres undefined)	369	-8.4% (inactive)	29.1% (inactive)	105	-211% (inactive)	182	-0.598 (inactive)	-9.8e-06 (inactive)	0.00547 (inactive)	1.25% (inactive)	14.3% (inactive)
Cc1ccccc1C(=O)NC1CCN(Cc2nnnn2CCc2ccccc2)CC1	597	-10.4% (inactive)	-10.6% (inactive)	107	0.8% (inactive)	102	-0.491 (inactive)	-3.4e-05 (inactive)	0.0062 (inactive)	5.02% (inactive)	33.8% (inactive)
O=C(C(c1ccccc1)c1ccccc1)N1CCN(Cc2ccccn2)CC1	357	-7.5% (inactive)	3.4% (inactive)	98.4	-11.4% (inactive)	107	-0.369 (inactive)	-1.3e-05 (inactive)	0.00484 (inactive)	5.9% (inactive)	18.2% (inactive)
CC1(C)C(c2ccccc2)=NC(c2ccccc2)N1O (centres undefined)	422	-2.8% (inactive)	1.2% (inactive)	107	-22.6% (inactive)	113	-0.428 (inactive)	-3e-05 (inactive)	0.0012 (inactive)	5.11% (inactive)	35.3% (inactive)
